# Assay results taken from PubChem BioAssay (Tox21).
# A number with no mark means an inactive call. Results filed as inconclusive are left out. Where a call stands in place of a potency, no number is given. Calls of active or inactive are those of the source. Calls come from the whole dose curve; as a rule, active = well fitted curve in the direction sought with a large enough effect in the repeat runs; inconclusive = weak or mixed curves; inactive = no such curve, though single readings can be large; an effect the other way counts as inactive or inconclusive.
# Experiments:
# [1] = A CellTox Green Cytotoxicity Assay to monitor cytotoxicity in HEK293 cells - 32 hour (AID 1224881); note: nearly all actives have a fitted effect of over 40% in size; note: potency is the fitted concentration of half-maximal effect
# How it was run: (§1)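 Dead-cell fluorescence measured kinetically: asymmetric cyanine dye, HEK293, 600 cells/well, 5 h settle, 23 nL cpd/DMSO, 37 C, reads 0–40 h every 8 h.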
# [2] = A CellTox Green Cytotoxicity Assay to monitor cytotoxicity in HepG2 cells - 0 hour (AID 1224882); note: nearly all actives have a fitted effect of over 35% in size; note: potency is the fitted concentration of half-maximal effect
# How it was run: (§2)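 First, HepG2 cells (600/well) mixed with reagent were plated; second, after 5 h at 37 C they received compounds via pintool; third, fluorescence was measured at 0 h through 40 h at 8 h intervals.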
# [3] = A CellTox Green Cytotoxicity Assay to monitor cytotoxicity in HepG2 cells - 32 hour (AID 1224883); note: nearly all actives have a fitted effect of over 50% in size; note: potency is the fitted concentration of half-maximal effect
# How it was run: as §2
# [4] = A CellTox Green Cytotoxicity Assay to monitor cytotoxicity in HEK293 cells - 8 hour (AID 1224884); note: nearly all actives have a fitted effect of over 35% in size; note: potency is the fitted concentration of half-maximal effect
# How it was run: as §1
# [5] = qHTS RealTime-Glo MT Cell Viability Assay in HepG2 cells - 16 hour (AID 1224885); note: nearly all actives have a fitted effect of over 50% in size
# How it was run: (§3)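 Cells + NanoLuc/prosubstrate dispensed (600 cells/well) → 5 h at 37 C/5% CO2 → compounds in DMSO transferred → 40 h incubation at 37 C, luminescence read at 0, 8, 16, 24, 32, 40 h.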
# [6] = qHTS RealTime-Glo MT Cell Viability Assay in HEK293 cells - 24 hour (AID 1224886); note: top concentration of the series differs between compounds; nearly all actives have a fitted effect of over 50% in size
# How it was run: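 Tox21 10K qHTS, HEK293, 600 cells/well, RealTime-Glo reagent co-dispensed with cells; 5 h preincubation, compound by pintool, 37 C, luminescence at 0–40 h.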
# [7] = qHTS RealTime-Glo MT Cell Viability Assay in HEK293 cells - 8 hour (AID 1224887); note: nearly all actives have a fitted effect of over 50% in size; note: potency is the fitted concentration of half-maximal effect; for activity change, negative = cytotoxicity: top concentration of the series differs between compounds
# How it was run: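 600 HEK293 cells per well, dispensed already mixed with RealTime-Glo MT reagents. Compound dosing came 5 h later. The same wells were read for luminescence at 0, 8, 16, 24, 32 and 40 h of exposure at 37 C.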
# [8] = A CellTox Green Cytotoxicity Assay to monitor cytotoxicity in HEK293 cells - 16 hour (AID 1224888); note: nearly all actives have a fitted effect of over 35% in size; note: potency is the fitted concentration of half-maximal effect
# How it was run: as §1
# [9] = qHTS RealTime-Glo MT Cell Viability Assay in HepG2 cells - 0 hour (AID 1224889); note: nearly all actives have a fitted effect of over 50% in size
# How it was run: as §3
# [10] = A CellTox Green Cytotoxicity Assay to monitor cytotoxicity in HepG2 cells - 8 hour (AID 1224890); note: nearly all actives have a fitted effect of over 45% in size; note: potency is the fitted concentration of half-maximal effect
# How it was run: as §2
SMILES,Potency [1],Potency [2],Potency [3],Potency [4],Potency [5],Potency [6],Potency [7],Potency [8],Potency [9],Potency [10],cytotoxicity increase [1],cytotoxicity [2],cytotoxicity increase [3],cytotoxicity increase [4],"activity change, negative = cytotoxic [5]","activity change, negative = cytotoxicity [6]","activity change, negative = cytotoxicity [7]",activity change [8],"activity change, negative = cytotoxicity [9]",cytotoxicity increase [10]
CCC(C)(C)C(=O)O,inactive,inactive,inactive,inactive,inactive,inactive,inactive,inactive,inactive,inactive,–,–,–,–,–,–,–,–,–,–
CC(CCc1ccc(O)cc1)NCCc1ccc(O)c(O)c1 (stereo not given),inactive,inactive,inactive,inactive,inactive,inactive,inactive,inactive,inactive,inactive,–,–,–,–,–,–,–,–,–,–
O=C(O)c1cccc(Oc2ccccc2)c1,inactive,inactive,inactive,inactive,inactive,inactive,inactive,inactive,inactive,inactive,–,–,–,–,–,–,–,–,–,–
O=C(O)CCS,inactive,inactive,inactive,inactive,inactive,inactive,inactive,inactive,inactive,inactive,–,–,–,–,–,–,–,–,–,–
COc1ccc(C)cc1,inactive,inactive,inactive,inactive,inactive,inactive,inactive,inactive,inactive,inactive,–,–,–,–,–,–,–,–,–,–
CCN(CC)c1cccc(O)c1,inactive,inactive,inactive,inactive,inactive,inactive,inactive,inactive,inactive,inactive,–,–,–,–,–,–,–,–,–,–
CC(=O)NCCO,inactive,inactive,inactive,inactive,inactive,inactive,inactive,inactive,inactive,inactive,–,–,–,–,–,–,–,–,–,–
Nc1ccc(N=Nc2ccc(N)cc2)cc1,inactive,inactive,inactive,inactive,inactive,inactive,inactive,inactive,inactive,inactive,–,–,–,–,–,–,–,–,–,–
CC(O)Cn1cnc2c1c(=O)n(C)c(=O)n2C (stereo not given),inactive,inactive,inactive,inactive,inactive,inactive,inactive,inactive,inactive,inactive,–,–,–,–,–,–,–,–,–,–
Cc1cc([N+](=O)[O-])ccc1N,inactive,inactive,inactive,inactive,inactive,inactive,inactive,inactive,inactive,inactive,–,–,–,–,–,–,–,–,–,–
COc1cc(NS(=O)(=O)c2ccc(N)cc2)nc(C)n1,inactive,inactive,inactive,inactive,inactive,inactive,inactive,inactive,inactive,inactive,–,–,–,–,–,–,–,–,–,–
Cc1ccc(Nc2c(F)cccc2Cl)c(CC(=O)O)c1,inactive,inactive,inactive,inactive,inactive,inactive,inactive,inactive,inactive,inactive,–,–,–,–,–,–,–,–,–,–
CC(C)(O)CCc1ccccc1,inactive,inactive,inactive,inactive,inactive,inactive,inactive,inactive,inactive,inactive,–,–,–,–,–,–,–,–,–,–
O=C(O)CCC(=O)c1ccc(-c2ccccc2)cc1,inactive,inactive,inactive,inactive,inactive,inactive,inactive,inactive,inactive,inactive,–,–,–,–,–,–,–,–,–,–
CC(=O)OC(C)C[N+](C)(C)C (stereo not given),inactive,inactive,inactive,inactive,inactive,inactive,inactive,inactive,inactive,inactive,–,–,–,–,–,–,–,–,–,–
O=CNNC=O,inactive,inactive,inactive,inactive,inactive,inactive,inactive,inactive,inactive,inactive,–,–,–,–,–,–,–,–,–,–
CS(=O)(=O)c1ccc([C@@H](C[C@H]2CCC(=O)C2)C(=O)Nc2cnccn2)cc1Cl,inactive,inactive,inactive,inactive,inactive,inactive,inactive,inactive,inactive,inactive,–,–,–,–,–,–,–,–,–,–
CCCCCc1ccco1,inactive,inactive,inactive,inactive,inactive,inactive,inactive,inactive,inactive,inactive,–,–,–,–,–,–,–,–,–,–
CCN(CC)CC(=O)Nc1c(C)cccc1C(=O)OC,inactive,inactive,inactive,inactive,inactive,inactive,inactive,inactive,inactive,inactive,–,–,–,–,–,–,–,–,–,–
CC(=O)c1ccc[nH]1,inactive,inactive,inactive,inactive,inactive,inactive,inactive,inactive,inactive,inactive,–,–,–,–,–,–,–,–,–,–
CC(=O)OCC1=C(C(=O)O)N2C(=O)[C@@H](NC(=O)CSc3ccncc3)[C@H]2SC1,inactive,inactive,inactive,inactive,inactive,inactive,inactive,inactive,inactive,inactive,–,–,–,–,–,–,–,–,–,–
CC1=C2[C@@H]([C@H](C)CC[C@H]2/C=C(\C)C(=O)O)[C@H](O)C1,inactive,inactive,inactive,inactive,inactive,inactive,inactive,inactive,inactive,inactive,–,–,–,–,–,–,–,–,–,–
CCCCOC(=O)CCCCC(=O)OCCCC,inactive,inactive,inactive,inactive,inactive,inactive,inactive,inactive,inactive,inactive,–,–,–,–,–,–,–,–,–,–

SMILES,Potency [1],Potency [2],Potency [3],Potency [4],Potency [5],Potency [6],Potency [7],Potency [8],Potency [9],Potency [10],cytotoxicity increase [1],cytotoxicity [2],cytotoxicity increase [3],cytotoxicity increase [4],"activity change, negative = cytotoxic [5]","activity change, negative = cytotoxicity [6]","activity change, negative = cytotoxicity [7]",activity change [8],"activity change, negative = cytotoxicity [9]",cytotoxicity increase [10]
CC[C@H]1OC(=O)[C@H](C)[C@@H](O[C@H]2C[C@@](C)(OC)[C@@H](O)[C@H](C)O2)[C@H](C)[C@@H](O[C@@H]2O[C@H](C)C[C@H](N(C)C)[C@H]2O)[C@](C)(O)C[C@@H](C)CN(C)[C@H](C)[C@@H](O)[C@]1(C)O,inactive,inactive,inactive,inactive,inactive,inactive,inactive,inactive,inactive,inactive,–,–,–,–,–,–,–,–,–,–
O=C1CC[C@@H](C(=O)O)N1,inactive,inactive,inactive,inactive,inactive,inactive,inactive,inactive,inactive,inactive,–,–,–,–,–,–,–,–,–,–
CCCCCC,inactive,inactive,inactive,inactive,inactive,inactive,inactive,inactive,inactive,inactive,–,–,–,–,–,–,–,–,–,–
CCCCCCC(O)CCOC(C)=O (stereo not given),inactive,inactive,inactive,inactive,inactive,inactive,inactive,inactive,inactive,inactive,–,–,–,–,–,–,–,–,–,–
CC(C)C(=O)OCCOc1ccccc1,inactive,inactive,inactive,inactive,inactive,inactive,inactive,inactive,inactive,inactive,–,–,–,–,–,–,–,–,–,–
CC[C@H]1OC(=O)[C@H](C)[C@@H](O[C@H]2C[C@@](C)(OC)[C@@H](O)[C@H](C)O2)[C@H](C)[C@@H](O[C@@H]2O[C@H](C)C[C@H](N(C)C)[C@H]2O)[C@](C)(O)C[C@@H](C)C(=O)[C@H](C)[C@@H](O)[C@]1(C)O,inactive,inactive,inactive,inactive,inactive,inactive,inactive,inactive,inactive,inactive,–,–,–,–,–,–,–,–,–,–
O=C(O)/C=C/c1ccc(O)c(O)c1,inactive,inactive,inactive,inactive,inactive,inactive,inactive,inactive,inactive,inactive,–,–,–,–,–,–,–,–,–,–
C1CCCCC1,inactive,inactive,inactive,inactive,inactive,inactive,inactive,inactive,inactive,inactive,–,–,–,–,–,–,–,–,–,–
CC(C)C1CCC(C(=O)N[C@H](Cc2ccccc2)C(=O)O)CC1 (stereo not given in full),inactive,inactive,inactive,inactive,inactive,inactive,inactive,inactive,inactive,inactive,–,–,–,–,–,–,–,–,–,–
CCN(CC)CCNC(=O)c1cc(Cl)c(N)cc1OC,inactive,inactive,inactive,inactive,inactive,inactive,inactive,inactive,inactive,inactive,–,–,–,–,–,–,–,–,–,–
CC(C)COC(=O)COc1cc(Cl)c(Cl)cc1Cl,inactive,inactive,inactive,inactive,inactive,inactive,inactive,inactive,inactive,inactive,–,–,–,–,–,–,–,–,–,–
CC(=O)C(=O)CC(C)C,inactive,inactive,inactive,inactive,inactive,inactive,inactive,inactive,inactive,inactive,–,–,–,–,–,–,–,–,–,–
Nc1ccc(NC(=O)c2ccc(N)cc2)cc1,inactive,inactive,inactive,inactive,inactive,inactive,inactive,inactive,inactive,inactive,–,–,–,–,–,–,–,–,–,–
CC(C)N(C)C,inactive,inactive,inactive,inactive,inactive,inactive,inactive,inactive,inactive,inactive,–,–,–,–,–,–,–,–,–,–
CC(C)c1ccc(C(=O)N=C(N)N)cc1S(C)(=O)=O,inactive,inactive,inactive,inactive,inactive,inactive,inactive,inactive,inactive,inactive,–,–,–,–,–,–,–,–,–,–
Nc1nc(-c2ccc([N+](=O)[O-])cc2)cs1,inactive,inactive,inactive,inactive,inactive,inactive,inactive,inactive,inactive,inactive,–,–,–,–,–,–,–,–,–,–
CCCCCCCCCCCCCOC(=O)CCSCCC(=O)OCCCCCCCCCCCCC,–,–,–,–,–,–,–,–,–,–,13.9% [at 15.8 µM],4.63% [at 15.8 µM],-0.352% [at 15.8 µM],12.5% [at 15.8 µM],-6.5% [at 15.8 µM],-2.9% [at 15.8 µM],-5.3% [at 15.8 µM],"17.2% [at 15.8 µM, stronger effect = higher value]",-15% [at 15.8 µM],4.96% [at 15.8 µM]
CCOC(=O)Oc1ccc(CCNC(=O)[C@H](CCSC)NC(C)=O)cc1OC(=O)OCC,inactive,inactive,inactive,inactive,inactive,inactive,inactive,inactive,inactive,inactive,–,–,–,–,–,–,–,–,–,–
CN=C(N)NC(=O)Nc1c(C)cccc1C,inactive,inactive,inactive,inactive,inactive,inactive,inactive,inactive,inactive,inactive,–,–,–,–,–,–,–,–,–,–
C=C(C)C(=O)OCCC(F)(F)C(F)(F)C(F)(F)C(F)(F)C(F)(F)C(F)(F)F,inactive,inactive,inactive,inactive,inactive,inactive,inactive,inactive,inactive,inactive,–,–,–,–,–,–,–,–,–,–
CCCCCCOC(=O)CCCCC,inactive,inactive,inactive,inactive,inactive,inactive,inactive,inactive,inactive,inactive,–,–,–,–,–,–,–,–,–,–
CC(C)Cc1ccc(CC(=O)O)cc1,10.7 µM (active),19 µM (active),19 µM (active),9.52 µM (active),inactive,inactive,inactive,9.52 µM (active),inactive,21.3 µM (active),–,–,–,–,–,–,–,–,–,–
Cc1cc(CCC(=O)OCCOCCOCCOC(=O)CCc2cc(C)c(O)c(C(C)(C)C)c2)cc(C(C)(C)C)c1O,inactive,inactive,inactive,inactive,inactive,inactive,33.8 µM (active),inactive,inactive,inactive,–,–,–,–,–,–,–,–,–,–
